This is an account of results in PubChem BioAssay AID651739 (Broad Institute, 2012).

As usually defined, the inhibition is the relative decrease from the control value, in per cent.

The campaign covered roughly 5,600 compounds. About 4,100 (73%) were called active. Inconclusive results (about 4%) are left out. The set was probably picked from earlier hits. Not all results are given here. Values without a mark were called inactive.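 The calls were made as follows: active = mean replicate inhibition above about 95% and at least 55% of replicates individually reaching it (limit read from the data); inconclusive = only one of the two criteria is met; inactive = neither criterion is met.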

A short description of this assay: blockers of Trypanosoma cruzi growth in host cells – cell-based, NIH3T3 host, beta-gal parasite, luminescence, cherry-pick, confirmation (AID 651739). As to conditions: T. cruzi beta-gal in NIH3T3, GalScreen luminescence, 90 h; at 8.35 µM; stronger effect = higher value.
For the compound `O=C(Cc1ccccn1)N1CCCCN2[C@@H](CO)[C@@H](c3ccc(C#Cc4ccccc4)cc3)[C@@H]2C1`, the inhibition is 112% (active).

On to `O=C(Cc1cccnc1)N1CCCCN2[C@@H](CO)[C@H](c3ccc(C#CC4CCCC4)cc3)[C@@H]2C1`, for which the inhibition was 103% (active).

Turning to `COc1ccc(-c2ccc([C@H]3[C@H](CO)N4CCCCN(C(=O)Cc5ccncc5)C[C@@H]34)cc2)cc1`, the inhibition was 89.1%.

For the compound `COc1ccc(C#Cc2ccc([C@H]3[C@H](CO)N4CCCCN(C(=O)Cc5ccccc5)C[C@@H]34)cc2)cc1`, the inhibition was 95.6% (active).

On to `C/C=C/c1ccc([C@H]2[C@H](CO)N3CCCCN(C(=O)Cc4ccncc4)C[C@@H]23)cc1`, for which the inhibition was 99.2% (active).
